Reference: PubChem BioAssay (NCATS)
Inconclusive results are not listed. A number with no mark means an inactive call. The source made the active and inactive calls. Calls come from the whole dose curve; as a rule, active = well fitted cell-killing curve with a large enough effect; inconclusive = small, poorly fitted or top-dose-only effect, or effect the other way; inactive = no such curve, though single readings can be large or run the other way.
Potency is the fitted concentration of half-maximal effect.

Assay: Quantitative High-Throughput drug screen in 47 multiple myeloma cell lines against the NCATS MIPE library collection: JJN3_DSMZ cell viability assay (AID 1918966; note: nearly all actives have a fitted effect of over 50% in size)
Details: JJN3 myeloma cells viability, CellTiter-Glo ATP, 48 h; series mostly up to 45.8 µM; viability, % of DMSO: at the top concentration
Outline: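 Approved and investigational drugs from MIPE 4.0 were added by pin tool to 500 cells per well. After 48 hours at 37C, ATP-based CellTiter-Glo luminescence indicated remaining viability.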
In the case of `C=CC(=O)Nc1cccc(Sc2nc(Nc3ccc(N4CCN(C)CC4)cc3)ncc2Cl)c1`, the Potency is reported as 37.2 µM (active). In the case of `Cc1cc(C(C)Nc2ccccc2)c2nc(N3CCOCC3)cc(=O)n2c1` (centres undefined), the “viability, % of DMSO” value is reported as 149%. In the case of `C[C@@H](NC(=O)c1ncnc(N)c1Cl)c1ncc(C(=O)Nc2cc(C(F)(F)F)c(Cl)cn2)s1`, the Potency is reported as 18.7 µM (active). In the case of `NC1(C(=O)N[C@@H](CCO)c2ccc(Cl)cc2)CCN(c2ncnc3[nH]ccc23)CC1`, the Potency is reported as 2.96 µM (active). With `c1ccc(-c2oc3ncnc(NC[C@@H]4CCCO4)c3c2-c2ccccc2)cc1` the Potency was 16.6 µM (active). For `CCCCCOC(=O)Nc1nc(=O)n([C@@H]2O[C@H](C)[C@@H](O)C2O)cc1F` (some centres undefined), the “viability, % of DMSO” value was 97.5%. For `CCOC(=O)[C@H](CCc1ccccc1)N[C@@H](C)C(=O)N1CCCC1C(=O)O` (some centres undefined), the “viability, % of DMSO” value was 139%. With `CC1(C)CC(=O)c2c(C(F)(F)F)nn(-c3ccc(C(N)=O)c(NC4CCC(O)CC4)c3)c2C1` (centres undefined) the Potency was 0.0662 µM (active). For `Cc1nc2c([nH]1)CCN(C(=O)c1ccc(NC(=O)c3ccccc3-c3ccccc3)cc1)c1ccccc1-2`, the “viability, % of DMSO” value was 153%. With `CCN(CC)CCCCNc1nc2cc(Cl)c(Cl)cc2nc1-c1ccc(-c2cccs2)s1` the Potency was 23.5 µM (active). For `O=S(=O)(O)c1ccc2cc(N=Nc3cc(S(=O)(=O)O)c4cccnc4c3O)ccc2c1`, the Potency was 18.7 µM (active). For `Cc1cn([C@@H]2C[C@@H](O)[C@H](CO)O2)c(=O)[nH]c1=O`, the “viability, % of DMSO” value was 132%. With `Cc1cccc(-c2[nH]c(C(C)(C)C)nc2-c2ccc3c(c2)OCO3)n1` the Potency was 14.8 µM (active). For `CCCCC[C@H](O)C=C[C@H]1[C@H](O)CC(=O)[C@H]1CCCCCCC(=O)O`, the Potency was 7.43 µM (active).
